Test results taken from the supplement of paper PMC6763611.

System: Plasmodium falciparum NF54
Test: growth inhibition relative to untreated control; higher = more inhibition
Conditions: 72 h
Summary of the method: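 Growth inhibition was measured by SYBR Green fluorescence, normalised to untreated wells and corrected for background from uninfected erythrocytes. The parasites were P. falciparum NF54 ring stages (1% hematocrit, 1% parasitemia) exposed to single 5 μM or 1 μM doses of test compounds for 72 h at 37 °C, in either minimal RPMI or minimal RPMI containing 2.2 μM folate, 7.3 μM pABA, 7.3 μM pHBA, 111 μM tyrosine, 90 μM phenylalanine and tryptophan.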

[1] = 1 µM, MM + chorismate end-products (CM screening medium)
[2] = 5 µM, MM + chorismate end-products (CM screening medium)

**Q.** What does the source list for `COc1cccc(OC)c1C(=O)Nc1ccc(Cl)c(-c2nc3ccccc3s2)c1`?
**A.** growth inhibition [1]: 20.8%; growth inhibition (1 µM, minimal medium (MM)): < 0%; growth inhibition [2]: 22.9%; growth inhibition (5 µM, minimal medium (MM)): 29.8%

**Q.** For `Nc1ncc(Br)cc1-c1nc2cc(Cl)cnc2[nH]1`, which growth inhibition [1] is on record?
**A.** The growth inhibition was 61.7%.

**Q.** What about the growth inhibition (1 µM, minimal medium (MM)) of the same compound?
**A.** Its growth inhibition is less than 0%.

**Q.** What about the growth inhibition [2] of the same compound?
**A.** The growth inhibition was 67.3%.

**Q.** And the growth inhibition (5 µM, minimal medium (MM))?
**A.** Its growth inhibition is 89.1%.

**Q.** For `NCCN(C(=O)c1ccc(Cl)cc1Cl)c1ccc(OCc2ccc(Cl)cc2)cc1`, which growth inhibition [1] is on record?
**A.** The growth inhibition was 33.8%.

**Q.** What about the growth inhibition (1 µM, minimal medium (MM)) of the same compound?
**A.** Its growth inhibition is 27.2%.

**Q.** What about the growth inhibition [2] of the same compound?
**A.** Its growth inhibition is 97.9%.

**Q.** What about the growth inhibition (5 µM, minimal medium (MM)) of the same compound?
**A.** Its growth inhibition is 91.1%.

**Q.** Which growth inhibition [1] does the source give for `COC(=O)c1c(NC(=O)c2c(F)c(F)c(F)c(F)c2F)sc2c1CCCCC2` here?
**A.** The growth inhibition was 26.9%.

**Q.** And the growth inhibition (1 µM, minimal medium (MM))?
**A.** The growth inhibition was 25.7%.

**Q.** What about the growth inhibition [2] of the same compound?
**A.** The growth inhibition was less than 0%.

**Q.** What about the growth inhibition (5 µM, minimal medium (MM)) of the same compound?
**A.** The growth inhibition was less than 0%.

**Q.** What does the source list for `c1ccc(Oc2ccc(-c3cc(N4CCOCC4)[nH]n3)cc2)cc1`?
**A.** growth inhibition [1]: > 100%; growth inhibition (1 µM, minimal medium (MM)): < 0%; growth inhibition [2]: 7.27%; growth inhibition (5 µM, minimal medium (MM)): < 0%

**Q.** With `COc1ccc(-c2nnc3ccc(-c4cccc(C(C)C)c4)cn23)cc1OC` as the compound, how does the growth inhibition [1] read?
**A.** Its growth inhibition is 9.51%.

**Q.** What about the growth inhibition (1 µM, minimal medium (MM)) of the same compound?
**A.** Its growth inhibition is 3.89%.

**Q.** What about the growth inhibition [2] of the same compound?
**A.** The growth inhibition was 33.1%.

**Q.** And the growth inhibition (5 µM, minimal medium (MM))?
**A.** Its growth inhibition is less than 0%.

**Q.** What does the source list for `c1coc(CNc2nc(N3CCCCC3)nc3ccccc23)c1`?
**A.** growth inhibition [1]: 68.6%; growth inhibition (1 µM, minimal medium (MM)): 35.7%; growth inhibition [2]: 67.2%; growth inhibition (5 µM, minimal medium (MM)): 67.2%

**Q.** With `Nc1ccc2ncnc(Nc3ccc(OCc4cccc(F)c4)c(Cl)c3)c2c1` as the compound, how does the growth inhibition [1] read?
**A.** Its growth inhibition is 61.9%.

**Q.** And the growth inhibition (1 µM, minimal medium (MM))?
**A.** The growth inhibition was 24.6%.

**Q.** What about the growth inhibition [2] of the same compound?
**A.** The growth inhibition was 99.7%.

**Q.** What about the growth inhibition (5 µM, minimal medium (MM)) of the same compound?
**A.** Its growth inhibition is 95.7%.

**Q.** What does the source list for `COc1ccc(-c2cncc3ccc(C(=O)NCCCn4ccnc4)nc23)cc1`?
**A.** growth inhibition [1]: 22.9%; growth inhibition (1 µM, minimal medium (MM)): 72%; growth inhibition [2]: 84.4%; growth inhibition (5 µM, minimal medium (MM)): 92.4%

**Q.** What does the source list for `COC(=O)c1cccc2oc(-c3cccc(OC)c3NC(=O)c3cc(-c4ccccc4)on3)nc12`?
**A.** growth inhibition [1]: < 0%; growth inhibition (1 µM, minimal medium (MM)): < 0%; growth inhibition [2]: < 0%; growth inhibition (5 µM, minimal medium (MM)): < 0%

**Q.** With `O=C(NCCc1ccn(-c2ccccc2)n1)C1CCCCC1` as the compound, how does the growth inhibition [1] read?
**A.** The growth inhibition was 13.1%.

**Q.** What about the growth inhibition (1 µM, minimal medium (MM)) of the same compound?
**A.** The growth inhibition was 20.1%.

**Q.** What about the growth inhibition [2] of the same compound?
**A.** The growth inhibition was less than 0%.

**Q.** And the growth inhibition (5 µM, minimal medium (MM))?
**A.** The growth inhibition was 3.27%.

**Q.** Which growth inhibition [1] does the source give for `COc1ccc(-c2onc(C(F)(F)F)c2-c2ccc(Cl)cc2)c(O)c1` here?
**A.** Its growth inhibition is 94%.

**Q.** What about the growth inhibition (1 µM, minimal medium (MM)) of the same compound?
**A.** The growth inhibition was 94.8%.

**Q.** What about the growth inhibition [2] of the same compound?
**A.** Its growth inhibition is 98.9%.

**Q.** What about the growth inhibition (5 µM, minimal medium (MM)) of the same compound?
**A.** Its growth inhibition is 97.5%.

**Q.** For `O=C(CCC1CCCCC1)Nc1cccc(-c2nnc(-c3ccco3)o2)c1`, which growth inhibition [1] is on record?
**A.** Its growth inhibition is 14.2%.

**Q.** And the growth inhibition (1 µM, minimal medium (MM))?
**A.** The growth inhibition was 9.19%.

**Q.** What about the growth inhibition [2] of the same compound?
**A.** The growth inhibition was less than 0%.

**Q.** And the growth inhibition (5 µM, minimal medium (MM))?
**A.** Its growth inhibition is less than 0%.

**Q.** Which growth inhibition [1] does the source give for `CC(C)=CCC/C(C)=C/CNCCNC1C2CC3CC(C2)CC1C3` (centres undefined) here?
**A.** Its growth inhibition is 88.5%.

**Q.** And the growth inhibition (1 µM, minimal medium (MM))?
**A.** The growth inhibition was 92.6%.

**Q.** And the growth inhibition [2]?
**A.** The growth inhibition was greater than 100%.

**Q.** And the growth inhibition (5 µM, minimal medium (MM))?
**A.** The growth inhibition was 91.3%.

**Q.** For `COc1ccc(-c2cc(NC(=O)c3ccc(F)cc3Cl)ccc2OC)cc1`, which growth inhibition [1] is on record?
**A.** Its growth inhibition is 8.71%.

**Q.** And the growth inhibition (1 µM, minimal medium (MM))?
**A.** Its growth inhibition is 13.2%.

**Q.** And the growth inhibition [2]?
**A.** Its growth inhibition is less than 0%.

**Q.** What about the growth inhibition (5 µM, minimal medium (MM)) of the same compound?
**A.** The growth inhibition was less than 0%.

**Q.** `CN1CCN(c2cc(-c3ccc(F)cc3)nc(-c3ccncc3)n2)CC1` was tested. Which growth inhibition [1] did it give?
**A.** The growth inhibition was 79.9%.

**Q.** And the growth inhibition (1 µM, minimal medium (MM))?
**A.** Its growth inhibition is 95.3%.

**Q.** And the growth inhibition [2]?
**A.** The growth inhibition was 92.9%.

**Q.** And the growth inhibition (5 µM, minimal medium (MM))?
**A.** The growth inhibition was 96.5%.
